The source of these data is PubChem BioAssay (NCI).

Some test systems named below: HCT-15 colon; HT29 colon; SNB-75 CNS; SNB-19 CNS; U251 CNS; PC-3 prostate; SK-MEL-5 melanoma; UACC-62 melanoma; LOX IMVI melanoma; SK-MEL-28 melanoma; SK-MEL-2 melanoma; EKVX NSCLC; SN12C renal; TK-10 renal; ACHN renal; CAKI-1 renal; A498 renal; MOLT-4 leukemia; UO-31 renal; CCRF-CEM leukemia.
Common to all, as to test: NCI-60 one-dose screen, 48 h (100 = growth as untreated, 0 = no growth, -100 = all killed)
Settings in all cases: 10 µM unless noted

This is part of a sample that, as a whole, favours compounds with a hit. Of some 83,000 tested, about 20% had one in any assay.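 Interpretation: 100, growth as untreated; towards 0, rising growth inhibition; 0, no net growth; 0 to -100, cell death. Compounds scoring below 10 were considered active.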 Values without a mark were called inactive. Active and inactive are the calls of the source.

For `Cc1ccc2nc(-c3ccc(N(C)C)c(Br)c3)cn2c1`, the growth was 33.9% with HCT-15 colon; 72.8% in the assay on HT29 colon; 103% with SNB-75 CNS; 99.4% with SNB-19 CNS; 49.1% in the assay on U251 CNS; 53.7% with PC-3 prostate. The growth in the assay with SK-MEL-5 melanoma is 77.9%; in the assay with UACC-62 melanoma, 66.6%; with LOX IMVI melanoma, 56.3%; in the assay on SK-MEL-28 melanoma it was 93.3%; in the assay on SK-MEL-2 melanoma it was 94.3%; with EKVX NSCLC it was 79.5%. Also, the growth in the assay with SN12C renal is 94.8%; in the assay on TK-10 renal it was 146%; in the assay with ACHN renal it was 95.6%; in the assay with CAKI-1 renal it was 126%; with A498 renal, 118%; in the assay with MOLT-4 leukemia, 28.6%.

On to `CC(C)N(Cc1ccccc1)c1c(Cl)ssc1=O`, for which the growth was 108% in the assay with HCT-15 colon; 100% in the assay with HT29 colon; 113% in the assay with SNB-75 CNS; 101% with SNB-19 CNS; 102% in the assay with U251 CNS; 95.9% in the assay on PC-3 prostate. Besides, the growth in the assay with SK-MEL-5 melanoma is 104%; in the assay with UACC-62 melanoma it was 93.1%; in the assay on LOX IMVI melanoma it was 96.3%; in the assay with SK-MEL-28 melanoma, 101%; with SK-MEL-2 melanoma, 93.7%; in the assay on EKVX NSCLC, 100%. Further, the growth in the assay with TK-10 renal is 124%; with ACHN renal, 102%; with CAKI-1 renal it was 113%; in the assay on A498 renal it was 109%; with MOLT-4 leukemia it was 121%.

As for `COCCCNS(=O)(=O)c1ncnc2nc[nH]c12`, the growth was 124% with HCT-15 colon; 125% with HT29 colon; 116% in the assay on SNB-75 CNS; 122% with SNB-19 CNS; 124% with U251 CNS; 106% in the assay on PC-3 prostate. For the same compound, the growth with SK-MEL-5 melanoma was 109%; with UACC-62 melanoma it was 112%; in the assay with LOX IMVI melanoma it was 111%; with SK-MEL-28 melanoma, 152%; with SK-MEL-2 melanoma, 147%; with EKVX NSCLC it was 101%. Besides, the growth in the assay on UO-31 renal is 96.9%; in the assay on TK-10 renal it was 140%; in the assay with ACHN renal it was 118%; with CAKI-1 renal it was 101%; in the assay on A498 renal it was 87%; with CCRF-CEM leukemia, 101%. The growth in the assay with MOLT-4 leukemia is 102%.

For `COc1cc(/C=C/C(=O)c2c(C)n([O-])c3ccccc3[n+]2=O)cc(OC)c1OC`, the growth was 30% with HCT-15 colon; 65.4% with HT29 colon; 81% in the assay on SNB-75 CNS; 50.8% in the assay with SNB-19 CNS; 47.7% in the assay with U251 CNS; 25.5% in the assay with PC-3 prostate. The growth in the assay on SK-MEL-5 melanoma is 21.3%; in the assay on UACC-62 melanoma it was 54.7%; in the assay with LOX IMVI melanoma, 50.9%; with SK-MEL-28 melanoma, 79%; in the assay with SK-MEL-2 melanoma, 36.8%; with EKVX NSCLC it was 35.5%. Moreover, the growth in the assay on SN12C renal is 54.6%; in the assay with TK-10 renal, 87.9%; in the assay on ACHN renal, 76.6%; in the assay on CAKI-1 renal it was 26.3%; in the assay with A498 renal, 69.7%; in the assay with CCRF-CEM leukemia it was -51.2% (active). Also, in the assay on MOLT-4 leukemia, the growth was -64.5% (active).

Consider `CCCCCN(CCCCC)CCCNc1c2c(nc3ccc(Cl)cc13)CCCC2`, for which the growth was 32.5% with HCT-15 colon; 1.62% (active) in the assay with HT29 colon; 47.9% with SNB-75 CNS; 60.8% in the assay on SNB-19 CNS; 35% with U251 CNS; 41.7% with PC-3 prostate. The growth in the assay with SK-MEL-5 melanoma is 23.4%; with UACC-62 melanoma it was 51%; in the assay with LOX IMVI melanoma it was 14%; in the assay with SK-MEL-28 melanoma it was 71.2%; in the assay with SK-MEL-2 melanoma, 13.4%; in the assay with EKVX NSCLC, 50.7%. Besides, the growth was 49.9% with SN12C renal; 31.5% in the assay on TK-10 renal; 40.8% in the assay with ACHN renal; 26.6% with CAKI-1 renal; 38.4% in the assay with A498 renal; 27% with CCRF-CEM leukemia. The growth in the assay with MOLT-4 leukemia is 27.8%.

Consider `CC(=O)N1N=C(c2ccc(Nc3ccnc4cc(Cl)ccc34)cc2)CC1c1ccc(Cl)cc1` (configuration not stated), for which the growth is 30.1% in the assay with HCT-15 colon; 25.9% in the assay with HT29 colon; 59.6% with SNB-75 CNS; 65.6% in the assay on SNB-19 CNS; 57.9% with U251 CNS; 37.8% in the assay on PC-3 prostate. Moreover, the growth in the assay with SK-MEL-5 melanoma was -50.1% (active); in the assay on UACC-62 melanoma it was 44.2%; in the assay with LOX IMVI melanoma, 33.6%; with SK-MEL-28 melanoma it was 45.9%; in the assay on SK-MEL-2 melanoma, 54.1%; with EKVX NSCLC, 36.4%. Moreover, the growth was 24.1% in the assay on UO-31 renal; 44.7% in the assay with CAKI-1 renal; 43.9% with A498 renal; 31% in the assay on CCRF-CEM leukemia; 34.2% in the assay with MOLT-4 leukemia.

`COc1cnc2c(c1)C(=O)c1c-2n(CCCN2CCNCC2)c(=O)c2cc(F)ccc12`: the growth in the assay on HCT-15 colon was 2.48% (active); in the assay with HT29 colon, -42.1% (active); in the assay with SNB-75 CNS it was -7.98% (active); in the assay with SNB-19 CNS, 18.3%; with U251 CNS, 2.03% (active); with PC-3 prostate, 22.8%. In addition, the growth is -88.5% (active) in the assay on SK-MEL-5 melanoma; -0.448% (active) in the assay with UACC-62 melanoma; -86.8% (active) with LOX IMVI melanoma; -60.5% (active) in the assay with SK-MEL-28 melanoma; -17.1% (active) in the assay on SK-MEL-2 melanoma; 18.7% in the assay on EKVX NSCLC. In addition, the growth in the assay on UO-31 renal is -50.1% (active); in the assay on ACHN renal, -78.1% (active); with A498 renal, -25.7% (active); with CCRF-CEM leukemia it was -1.3% (active); with MOLT-4 leukemia, -16.2% (active).

`COc1ccc2c(c1)sc1nc(-c3ccc(N(C)C)cc3)cn12`: the growth in the assay with HCT-15 colon was 116%; in the assay on HT29 colon it was 113%; in the assay with SNB-75 CNS, 162%; in the assay on SNB-19 CNS it was 95.3%; in the assay on U251 CNS, 98.3%; in the assay on PC-3 prostate, 60.6%. For the same compound, the growth with SK-MEL-5 melanoma was 108%; in the assay on UACC-62 melanoma, 104%; with LOX IMVI melanoma it was 113%; in the assay on SK-MEL-28 melanoma, 144%; with SK-MEL-2 melanoma, 88.6%; with EKVX NSCLC, 101%. Further, the growth is 123% in the assay with SN12C renal; 135% in the assay with ACHN renal; 86.2% in the assay on CAKI-1 renal; 111% with A498 renal; 71.2% in the assay on CCRF-CEM leukemia; 76.7% in the assay on MOLT-4 leukemia.

With `CCN(CC)CCSc1ncnc2c1cnn2-c1ccc(S(N)(=O)=O)cc1`, the growth in the assay on HCT-15 colon is 89%; in the assay with HT29 colon, 85.7%; in the assay on SNB-75 CNS it was 108%; in the assay with SNB-19 CNS, 107%; in the assay with U251 CNS, 92.9%; with PC-3 prostate, 85.7%. Besides, the growth in the assay on SK-MEL-5 melanoma was 79.1%; with UACC-62 melanoma, 92.7%; with LOX IMVI melanoma, 87%; in the assay on SK-MEL-28 melanoma it was 92.8%; in the assay with SK-MEL-2 melanoma, 96.5%; in the assay on EKVX NSCLC it was 86.8%. In addition, the growth was 87.7% with UO-31 renal; 103% in the assay with TK-10 renal; 7.74% (active) in the assay on CAKI-1 renal; 92% with A498 renal; 88.4% with CCRF-CEM leukemia; 85.6% with MOLT-4 leukemia.
